This is an account of results in PubChem BioAssay (Tox21).

The structures appear in SMILES notation. Results filed as inconclusive are left out. Activity calls are given as the source filed them. Calls follow the shape of the dose curve; as a rule, active = well fitted activation curve with a large enough effect in the repeat runs; inconclusive = weak or mixed curves; inactive = flat fitted curve, though single readings scatter.
% is scaled to controls: 0 for no effect and ±100 for the full control effect.

This experiment is described as follows: A CellTox Green Cytotoxicity Assay to monitor cytotoxicity in HepG2 cells - 24 hour (AID 1224878). Also: nearly all actives have a fitted effect of over 45% in size. Conditions: CellTox Green fluorescence; series mostly up to 76.8 µM; cytotoxicity: at the top concentration. An excerpt: National Center for Advancing Translational Sciences [NCATS]
NIH Chemical Genomics Center [NCGC]
U.S. Environmental Protection Agency [EPA]
National Institutes of Environmental Health Sciences [NIEHS]
National Toxicology Program [NTP]
Cell-based models are critical for drug discovery. Determining the natural cytotoxic effects resulting from test compounds is an essential research activity. A CellTox Green Cytotoxicity Assay to monitor cytotoxicity in real time of continues cell culture during 40 hours of the compound treatment was used to screen Tox21 10K library compounds in HepG2 cells. CellTox Green Cytotoxicity Assay is a nonlytic, homogeneous, biofluorescent method to measure cytotoxicity in cell culture after experimental manipulation. The assay system uses a proprietary asymmetric cyanine dye that is excluded from viable cells but preferentially stains the dead cell's DNA. […] Viable cells produce no appreciable increases in fluorescence. Therefore, the fluorescence signal produced by the binding interaction with dead cell DNA is proportional to cytotoxicity.
The mixture of HepG2 cell suspension and reagents were dispensed at 600cells/6 ul/well in 1536-well tissue culture treated black solid bottom plates using a Multidrop dispenser. After the assay plates were incubated at a 37 C/5% CO2 incubator for 5 hours, 23 nL of compounds dissolved in DMSO, positive and negative controls was transferred to the assay plate by a pintool work station. The plates were incubated at 37 C for 40 hours. The fluorescence intensity were measured at 0h, 8h, 16h, 24h, 32h and 40h time points using ViewLux plate reader during compound treatment.
As to `C(COCC1CO1)OCC1CO1` (stereo not given), the “cytotoxicity” value is 10.8% (inactive). Still for that read-out and setting: the result for `O=C(Cl)c1ccccc1` reads 5.49% (inactive); that for `COc1ccc(CN2CCNCC2)c(OC)c1OC`, -13.9% [at 35.3 µM] (inactive).

`CCC(C)(C#N)N=NC(C)(C#N)CC` (stereo not given): the “cytotoxicity” value was -22.7% (inactive). The same measure, in the same setting: for `OP(O)c1ccccc1` the value was -2.26% (inactive). Regarding `C/C(=N\NC(=O)Nc1cc(F)cc(F)c1)c1ncccc1C(=O)O`, the Potency entry was “inactive”.

Take `CC(C)(C)NC[C@H](O)c1ccc(O)cc1Cl`: the “cytotoxicity” value was 4.17% [at 35.3 µM] (inactive). Consider `COc1cccc([C@@]2(O)CCCC[C@@H]2CN(C)C)c1`, for which the “cytotoxicity” value was 1.3% [at 35.3 µM] (inactive). For the molecule `O=c1[nH]c2ccccc2o1`, the “cytotoxicity” value was 7.72% (inactive). `CC(Cc1ccccc1)NCCCCl` (stereo not given): the “cytotoxicity” value was 4.1% [at 35.3 µM] (inactive). As for `Cn1c(CCCC(=O)O)nc2cc(N(CCCl)CCCl)ccc21`, the “cytotoxicity” value is -16% [at 35.3 µM] (inactive).

`CCCCCCC(=O)CCCCCC/C=C/C[C@@H](O)[C@H](O)[C@@](N)(CO)C(=O)O`: the cytotoxicity was -14.9% [at 15.8 µM] (inactive). Same read-out and setting: the result for `NC(=O)CS(=O)C(c1ccccc1)c1ccccc1` (stereo not given) reads -8.86% [at 35.3 µM] (inactive). On to `CCN(CCO)CCn1c(Cc2ccccc2)nc2c1c(=O)n(C)c(=O)n2C`, for which the “cytotoxicity” value was -9.61% [at 35.3 µM] (inactive). On the same count and under the same terms, for `CCC1(CC)C(=O)C=CNC1=O` the value was -7.25% [at 35.3 µM] (inactive); for `O=C(Cl)C(Cl)Cl`, -0.511% (inactive); for `CCOC(=O)N(C)N=O`, -0.556% (inactive).

With `CCCCCCCCBr`, the “cytotoxicity” value is -15.8% (inactive). The same measure, in the same setting: for `CCC(C)C(C)(COC(N)=O)COC(N)=O` (stereo not given) the value was -9.77% [at 35.3 µM] (inactive); for `O=C(Cl)OCc1ccccc1`, -5.88% (inactive); for `COC(=O)c1ccccc1CS(=O)(=O)NC(=O)Nc1nc(OC)cc(OC)n1`, -0.139% (inactive). On the same count and under the same terms, for `O=C(NC(=O)c1c(F)cccc1F)Nc1cc(Cl)c(F)c(Cl)c1F` the value was -12.2% (inactive); for `CC(C)(N)Cc1ccc(Cl)cc1`, -5.82% [at 35.3 µM] (inactive). On the same count and under the same terms, for `C=C1C[C@@H]2[C@H](CC[C@]3(C)C(=O)CC[C@@H]23)[C@@]2(C)C=CC(=O)C=C12` the value was 0.359% [at 35.3 µM] (inactive). In the case of `COc1ccc2c(C(=O)c3ccc(Cl)cc3)c(C)n(CC(=O)O)c2c1`, the “cytotoxicity” value was -20.2% [at 35.3 µM] (inactive).

Regarding `CCCCOC(C)=O`, the “cytotoxicity” value is -0.187% (inactive). Same read-out and setting: the result for `S=C=S` reads 8.39% (inactive); that for `CN(C)C1CCCCC1`, 0.9% (inactive); that for `CC(C)[N+](C)(CCC(C(N)=O)(c1ccccc1)c1ccccc1)C(C)C`, -13.6% [at 35.3 µM] (inactive).

Take `NCCOS(=O)(=O)O`: the “cytotoxicity” value is -1.31% (inactive).

Turning to `Clc1ccc(C(Cl)(Cl)Cl)cn1`, the “cytotoxicity” value was 10.6% (inactive). Still for that read-out and setting: the result for `CCC(=O)OC1(c2ccccc2)CCN(C)CC1` reads -6.71% (inactive); that for `Cc1ccc2cc(C)ccc2c1`, -2.5% (inactive).

With `CCOC(=O)COc1ccc(Cl)cc1Cl`, the “cytotoxicity” value is -0.331% (inactive).

On to `C[N+]1(C)CCCCC1`, for which the “cytotoxicity” value is -3.9% (inactive). On to `CCN(CC)C1CCCCC1`, for which the “cytotoxicity” value was -4.43% (inactive). `CC(=O)OCC1=C(C(=O)O)N2C(=O)[C@@H](N)[C@H]2SC1`: the cytotoxicity was 0.21% [at 15.8 µM] (inactive). Same read-out and setting: for `CCN(CC)CCOC(=O)C(O)(c1ccccc1)c1ccccc1` the value was -8.37% [at 35.3 µM] (inactive).

As for `O=C(O)C(Br)(Br)Br`, the “cytotoxicity” value was -0.756% (inactive). The same measure, in the same setting: for `N[C@@H](Cc1ccc(Oc2cc(I)c(O)c(I)c2)c(I)c1)C(=O)O` the value was 0.992% [at 35.3 µM] (inactive).
